An excerpt weighted towards active compounds, which were near 0.44% of everything screened.
EPAC1 agonist: activates human EPAC1 exchange factor | EPAC1 agonist qHTS, biochemical assay; response scale: 100% = response to 6.5 mM cAMP | O95398 | Potency, µM (highest dose often 154 µM), inactives show top-dose activation, hits mostly activators | 360,000 compounds, 0.073% hits | AID 720707; note: nearly all actives have a fitted effect of over 60% in size
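Read-out is the fluorescence drop as BODIPY-GDP leaves Rap1B (480 nm excitation, 540 nm emission), recorded every 5 minutes over 30 minutes. Reactions held 100 nM EPAC1, 250 nM Rap1B–BODIPY-GDP and 50 uM GDP, with 6.5 mM cAMP setting full activation.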
USP1 inh: blocks the human USP1/UAF1 deubiquitinase complex. recombinant USP1/UAF1, Ub-Rhodamine cleavage fluorescence. 390,000 compounds, 0.23% hits. Potency, µM (doses to about 57.1 µM), for inactives: at the highest dose activity change, negative = inhibition, usual class: inhibitors. O94782; note: % is set by controls: 0 for no effect and ±100 for the full control effect; nearly all actives have a fitted effect of over 60% in size
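USP1/UAF1 complex (1 nM) preincubated 15 min at room temperature with compound, then Ub-Rho substrate (150 nM final) added. Kinetic fluorescence at 480/540 nm over 6 reads at 60 s intervals; 50 mM HEPES pH 7.8, 0.5 mM EDTA, 0.1 mg/ml BSA, 1 mM TCEP, 0.01% Tween-20.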
EPAC2 antag: blocks human EPAC2 exchange factor. Potency, µM (titrated, usually from 114 µM), inactives show at the highest dose activity, negative = inhibition, hits mostly inhibitors. EPAC2 GEF exchange of Rap1B-BODIPY-GDP, fluorescence. 360,000 compounds, 0.18% hits. Q8WZA2; note: % is set by controls: 0 for no effect and ±100 for the full control effect; nearly all actives have a fitted effect of over 45% in size
Target sequence (Q8WZA2 whole entry, looked up): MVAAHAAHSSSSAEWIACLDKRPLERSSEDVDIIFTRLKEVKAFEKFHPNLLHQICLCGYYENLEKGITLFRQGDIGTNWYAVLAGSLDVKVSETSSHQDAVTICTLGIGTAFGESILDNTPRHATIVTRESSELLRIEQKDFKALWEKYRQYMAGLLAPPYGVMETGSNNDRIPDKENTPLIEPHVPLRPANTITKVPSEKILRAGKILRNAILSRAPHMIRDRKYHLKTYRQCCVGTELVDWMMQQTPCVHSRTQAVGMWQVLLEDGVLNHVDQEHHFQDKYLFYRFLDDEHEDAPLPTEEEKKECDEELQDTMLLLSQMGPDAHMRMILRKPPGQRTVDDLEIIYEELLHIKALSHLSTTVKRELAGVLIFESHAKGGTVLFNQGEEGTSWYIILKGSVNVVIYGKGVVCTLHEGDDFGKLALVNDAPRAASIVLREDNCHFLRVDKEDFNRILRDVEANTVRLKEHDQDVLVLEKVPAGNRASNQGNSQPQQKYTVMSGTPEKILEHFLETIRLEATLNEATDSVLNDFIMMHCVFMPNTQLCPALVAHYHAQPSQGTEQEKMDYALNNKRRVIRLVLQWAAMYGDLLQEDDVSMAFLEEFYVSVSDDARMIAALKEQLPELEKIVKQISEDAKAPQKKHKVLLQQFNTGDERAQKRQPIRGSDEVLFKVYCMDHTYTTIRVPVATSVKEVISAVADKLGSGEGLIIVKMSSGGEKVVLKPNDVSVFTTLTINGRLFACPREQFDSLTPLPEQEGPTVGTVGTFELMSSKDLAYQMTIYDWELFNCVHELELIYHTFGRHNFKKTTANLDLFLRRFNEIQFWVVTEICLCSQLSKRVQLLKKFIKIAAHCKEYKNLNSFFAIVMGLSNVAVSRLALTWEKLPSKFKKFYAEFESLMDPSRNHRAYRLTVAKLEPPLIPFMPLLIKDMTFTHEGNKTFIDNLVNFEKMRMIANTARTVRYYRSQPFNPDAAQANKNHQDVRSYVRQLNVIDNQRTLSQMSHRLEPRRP
EPAC1 antag: blocks human EPAC1 exchange factor. EPAC1 GEF assay, Rap1b-BODIPY-GDP exchange fluorescence. Potency, µM (highest dose often 115 µM), for inactives: top-dose activity change, negative = inhibition, hits mostly inhibitors. 360,000 compounds, 0.14% hits. AID 720709;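 note: plate controls were vehicle for no effect and positive control for full effect; nearly all actives have a fitted effect of over 50% in size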
EPAC2 agonist: EPAC2 (human) agonism; Q8WZA2; EPAC2 activation, biochemical qHTS; response scale: 100% = 6.5 mM cAMP response; Potency, µM (titrated, usually from 154 µM), for the others: top-dose activation, most hits filed as activators; 360,000 compounds, 0.079% hits; AID 720711; note: nearly all actives have a fitted effect of over 50% in size
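Guanine nucleotide exchange by EPAC2 is measured as reduced fluorescence of BODIPY-GDP once it is released from 250 nM Rap1B. Plates are read kinetically for 30 min at room temperature; results are scaled to 6.5 mM cAMP.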
* = called active by the depositor; i = inactive; ? = inconclusive; . = not tested or not shown; [ ] = another dose, or the depositor's remark. Calls come from the whole dose curve; as a rule, active = well fitted curve in the direction sought with a large enough effect; inconclusive = small, poorly fitted or top-dose-only effect, or another doubt; inactive = no such curve, though single readings can be large; an effect the other way counts as inactive or inconclusive. Potency is the fitted concentration of half-maximal effect.

SMILES	EPAC1 agonist	USP1 inh	EPAC2 antag	EPAC1 antag	EPAC2 agonist
O=C1c2ccccc2S(=O)(=O)c2cc(N3CCC4(CC3)OCCO4)ccc21	8%	-27%	11%	2%	112µM*
Cc1cc(C)cc(N=Cc2ccc([N+](=O)[O-])s2)c1	0%	13µM*	-3%	?	6%
O=C(Nc1cccc(Cl)c1)N(Cc1nc2ccccc2c(=O)[nH]1)Cc1cccs1	89µM*	-24%	-2%	-5%	2%
C=CCOC(=O)C1=C(C)NC(C)=C(C(=O)OCC=C)C1c1ccco1	0%	-8%	45µM*	-14%	2%
C=CCSc1nc2ccccc2c(=O)n1C1CCOC(C)(C)C1 (stereo not drawn)	-2%	-14%	?	-4%	7%
COc1ccccc1N1CCN(Cc2nc(-c3cc(OC)c(OC)c(OC)c3)no2)CC1	.	-17%	.	.	.
Cc1cc(C)c2nc(C(F)(F)F)nc(N3CC(C)OC(C)C3)c2c1 (stereo not drawn)	2%	-10%	10µM*	-9%	-2%
CC1=C(C(=O)N(C(C)C)C(C)C)CC(CC(=O)NCCN2CCOCC2)C(=O)N1Cc1ccccc1 (stereo not drawn)	9%	-16%	-7%	8%	6%
Cc1ccc(C(=O)C(C)OC(=O)c2nc(Cl)ccc2Cl)cc1 (stereo not drawn)	4%	-15%	-16%	3%	13%
CCOC(=O)CC(=O)Nc1ncnc2c1C(c1ccccc1)c1c(ccc3ccccc13)O2 (stereo not drawn)	12%	.	?	-7%	9%
O=[N+]([O-])c1ccc(C=NNc2ccc(S(=O)(=O)O)cc2)cc1	-4%	-11%	20µM*	-13%	-1%
CCOc1ccc(/C=C2\SC(=S)NC2=O)cc1OC	5%	-24%	13µM*	?	3%
Cc1cccc(NC(=O)Cn2c(O)c(N=NC(=O)c3ccccc3O)c3ccccc32)c1	-28%	-15%	2%	56µM*	-3%
Cc1ccccc1NC1c2ccccc2C(=O)N1Cc1ccco1 (stereo not drawn)	-10%	-27%	32µM*	3%	8%
CCc1ccc2c(c1)NC(=O)C2(C)Cc1ccc(C(F)(F)F)o1 (stereo not drawn)	-24%	.	20µM*	-21%	-10%
CCOc1ccc(CCNC(=O)CSc2nnnn2-c2ccccc2)cc1OCC	.	-4%	.	.	.
Cc1ccc(C2=N/C(=C\c3c(C)nn(-c4ccccc4)c3N3CCCC3)C(=O)O2)cc1	-3%	-18%	36%	11%	100µM*
CCOc1ccc(NC(=NCc2ccc3c(c2)OCO3)SC2CC(=O)N(c3ccc(OCC)cc3)C2=O)cc1 (stereo not drawn)	-4%	-4%	-9%	-5%	8%
Cc1ccc(S(=O)(=O)Oc2ccc(/C=C3/C(=N)N4C(=NC3=O)SN=C4S(C)(=O)=O)cc2)cc1	-10%	?	?	-24%	-1%
O=C1S/C(=C\c2ccc(N3CCOCC3)o2)C(=O)N1c1ccccc1	12%	28µM*	31%	-9%	89µM*
N#Cc1c(Nc2ccccc2)sc(C(=O)c2ccccc2)c1N	3%	-2%	35µM*	3%	1%
Clc1cccc(CN2CCCCCCC2)c1Cl	-2%	-16%	17%	-1%	7%
COCCN(C(=O)COC(=O)C1CC1)c1c(N)n(Cc2ccccc2)c(=O)[nH]c1=O	-10%	-18%	1%	0%	0%
COc1ccccc1/C=C1\SC(=S)N(NS(=O)(=O)c2ccc(C)cc2)C1=O	-4%	-25%	?	79µM*	8%
O=C(Cc1ccccc1)Nn1c(O)c(/C=C2\C=Nc3ccccc32)sc1=S	89µM*	32µM*	-4%	-2%	100µM*
SMILES	EPAC1 agonist	USP1 inh	EPAC2 antag	EPAC1 antag	EPAC2 agonist
N#Cc1c(C#N)c(O)c2ccccc2c1O	-2%	?	7%	-19%	9%
CCN(CC)c1ccc2c(c1)oc(=O)c1c(Cl)cc(=O)oc12	-27%	250%	46%	20%	89µM*
CCOc1cccc(CNc2ccc(O)cc2)c1OCc1ccc(Cl)cc1Cl	13%	32µM*	?	50µM*	-7%
N=c1oc2c3c4c(cc2cc1C(=O)Nc1ccccc1)CCCN4CCC3	?	10µM*	i	i	112µM*
Cc1nc(N2CCOCC2)c2c3c(sc2n1)CCC3	-7%	-7%	-14%	3%	2%
O=C(O)c1ccccc1NS(=O)(=O)c1ccc(NN=Cc2ccc(F)cc2)c([N+](=O)[O-])c1	4%	-12%	-10%	50µM*	6%
COc1ccccc1-n1cnnc1SCC(=O)Nc1cccc(S(N)(=O)=O)c1	5%	-19%	4%	10%	-5%
COc1ccc(-c2nc(-c3ccccn3)ncc2S(C)(=O)=O)cc1	4%	-3%	3%	-8%	-1%
CCc1cc(-c2nnn(CCC3COCCO3)c2C(C)(C)O)ccc1-c1cn(CCc2c[nH]c3ccccc23)nn1 (stereo not drawn)	-6%	-18%	3%	-9%	12%
O=C(NCc1cc(C(F)(F)F)ccc1Cl)c1cccc2c1C(=O)c1ccc(N3CCCCC3)cc1S2(=O)=O	11%	20µM*	372%	-3%	29%
O=C(N[C@H](Cc1ccc(Cl)cc1)C(=O)O)OCC1c2ccccc2-c2ccccc21	-23%	-17%	?	50µM*	-13%
Cc1nn(C)c(C)c1N1C(=O)c2cccc3c(N)ccc(c23)C1=O	100µM*	25µM*	374%	94%	100µM*
CCOC(=O)c1c(N2C(=O)Nc3cc(Cl)c(Cl)cc3N2O)sc2c1CCCCC2	-12%	-7%	-29%[57.1 µM]	50µM*	-19%
COc1ccc(/C=C2\N=C(SC)N(c3ccccc3OC)C2=O)cc1	-2%	-25%	18µM*	6%	15%
Nc1nnc(CC(=O)N/N=C/c2cc([N+](=O)[O-])cc(Br)c2O)s1	-8%	-8%	-1%	50µM*	-2%
O=S(=O)(Nc1ccccc1-c1ccccc1)c1ccccc1	12%	?	50µM*	-19%	17%
O=C(Nc1ccccc1Cc1ccccc1)c1ccccc1NS(=O)(=O)c1ccc(Cl)s1	11%	-16%	32µM*	-31%	13%
CCc1ccc2occ(CC(=O)Nc3c(C(=O)c4ccc(C)cc4)oc4ccccc34)c2c1	.	-18%	.	.	.
OC[C@@H]1CN(Cc2ccc(F)cc2)C[C@H](n2cnc3c(N4CCOCC4)ncnc32)O1	2%	.	12%	2%	12%
Cc1ccc(NC(=O)C2CCC(CNS(=O)(=O)c3cccs3)CC2)cc1C (stereo not drawn)	.	-19%	.	.	.
O=[N+]([O-])c1ccc(NN=Cc2cccc([N+](=O)[O-])c2)cc1	11%	-28%	-11%	-3%	12%
Cc1cc2ccccc2c(=O)[nH]1	1%	-6%	0%	3%	3%
CC1=CC2=C(C=O)C(=O)C(C)(O)C(O)C2=CO1 (stereo not drawn)	-64%	-22%	50µM*	?	-68%

High-throughput results deposited in PubChem by National Center for Advancing Translational Sciences (NCATS).
